Screens from PubChem BioAssay.
BRCA1 expr up: BRCA1 expression activation; AID 624202; MCF7-BRCA1-FFLuc reporter, luminescence, 48 h; response scale: scaled: vehicle 0%, 10 µM genistein 100%; hit rate 1.1% among 380,000; Potency, µM (series often up to 46.1 µM), inactives show top-dose activation, most hits filed as activators; note: potency is the fitted concentration of half-maximal effect; nearly all actives have a fitted effect of over 80% in size
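First, MCF7-BRCA1-FFLuc cells (2000/well) attach for 2 h; next, compounds are pin-added and incubated 48 h at 37 °C; finally, luciferase reagent is added and luminescence read after 15 min.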
TrxR1 substrate: substrates of rat thioredoxin reductase 1; O89049; purified TrxR1 substrate turnover, NADPH consumption readout; Potency, µM (top dose mostly 114 µM), without a hit: at the highest dose activity change, negative = substrate turnover; hit rate 0.01% among 390,000; AID 588456; note: potency is the fitted concentration of half-maximal effect; % is set by controls: 0 for no effect and ±100 for the full control effect; nearly all actives have a fitted effect of over 50% in size
Target sequence (O89049 whole entry, looked up): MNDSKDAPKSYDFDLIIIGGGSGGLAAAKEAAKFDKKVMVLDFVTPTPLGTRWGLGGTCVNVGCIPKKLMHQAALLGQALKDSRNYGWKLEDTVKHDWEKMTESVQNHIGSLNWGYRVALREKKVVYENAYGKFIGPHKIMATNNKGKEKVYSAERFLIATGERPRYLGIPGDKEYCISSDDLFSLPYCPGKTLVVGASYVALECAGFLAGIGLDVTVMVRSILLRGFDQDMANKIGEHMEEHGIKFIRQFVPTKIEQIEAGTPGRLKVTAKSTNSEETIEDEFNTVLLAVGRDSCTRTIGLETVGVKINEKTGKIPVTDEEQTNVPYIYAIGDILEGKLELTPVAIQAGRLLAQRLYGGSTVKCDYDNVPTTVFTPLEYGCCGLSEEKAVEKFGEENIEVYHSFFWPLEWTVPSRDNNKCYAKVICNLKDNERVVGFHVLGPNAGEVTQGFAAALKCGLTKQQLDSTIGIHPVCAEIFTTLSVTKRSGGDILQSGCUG
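Rat TrxR1, dispensed at 90 nM, was prereduced with 400 uM NADPH (final) for 5 min at ~22 deg C, then incubated with compound 15 min before 400 uM selenite. A first-read NADPH fluorescence drop versus no-compound background flagged substrates.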
TrxR1 inh-1: blocks rat thioredoxin reductase 1. O89049. recombinant rTrxR1, NADPH fluorescence consumption, selenite substrate. Potency, µM (titrated, usually from 114 µM), inactives show at the highest dose activity change, negative = inhibition, hits mostly inhibitors. hit rate 1% among 390,000. AID 588453; note: potency is the fitted concentration of half-maximal effect; % is set by controls: 0 for no effect and ±100 for the full control effect; nearly all actives have a fitted effect of over 65% in size
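Rat TrxR1 (90 nM in the dispensed reagent) was pre-reduced with 400 uM NADPH for 5 min at room temperature, then incubated with compound for 15 min. After 400 uM selenite was added, NADPH fluorescence (Ex 340/Em 450 nm) was followed for 8 min.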
IL2 activator: activators of IL-2; IL-2 activation reporter assay, cell-based qHTS; stimulated with anti-CD3/CD4/CD28 beads; in transgenic mouse T cells; activation, % (series mostly up to about 46 µM); hit rate 0.065% among 360,000; in the data active = activation above about 50%; inconclusive = mostly about 30% to 49%; note: 0% is about no effect
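Quantitative HTS in unstimulated transgenic mouse T cells, with memory T cells as non-tolerant control and PMA/ionomycin as tolerance-bypass control. Compound pretreatment lasted 60 minutes before 18 h bead stimulation; EGFP/DsRed fluorescence read.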
mIDH1 inhibitor: blocks human mutant IDH1 R132H enzyme | IDH1-R132H enzyme, NADPH consumption, diaphorase/resazurin fluorescence | AID 602179 | O75874 | Potency, µM (top dose mostly 76.6 µM), for inactives: at the highest dose activity change, negative = inhibition, hits mostly inhibitors | hit rate 0.093% among 390,000; note: potency is the fitted concentration of half-maximal effect; % is set by controls: 0 for no effect and ±100 for the full control effect; nearly all actives have a fitted effect of over 65% in size
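IDH1-R132H (0.5 ug/mL) preincubated 30 min with compound, then NADPH (0.016 mM) and alpha-KG (2 mM) added; 80 min at RT, pH 7.5. Remaining NADPH coupled via diaphorase/resazurin to fluorescence (540/590 nm); concentration-response curves normalized to no-enzyme control.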
Giardia kill: Giardia lamblia killing. activity change, % at 7.66 µM, hits read low. AID 540267. hit rate 0.15% among 340,000. Giardia lamblia trophozoite viability; in the data active = activity change below about -80%; inconclusive = between about -30% and that limit;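 note: parasites exposed to compound for two days anaerobically before the ATP read; % is set by controls: 0 for no effect and ±100 for the full control effect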
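Luminescent ATP signal served as the viability read-out, measured 15-30 min after adding ATP detection reagent to trophozoites that had been incubated with compounds for 48 hrs at 37 deg C anaerobically at 100 cells/well.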
GR inh: counter-screen for TrxR1 inhibitors: human glutathione reductase inhibition; purified GR, DTNB reduction absorbance 405 nm kinetic; activity change, negative = inhibition, % at 57.1 µM; 55 tested, under 10 active; AID 652020; shares compounds with TrxR1 inh-1
TrxR1 inh-2: blocks rat thioredoxin reductase 1 in hit validation. shares compounds with TrxR1 inh-1. recombinant TrxR1, NADPH fluorescence consumption, selenite substrate. Potency, µM, usual class: inhibitors. hit rate 50% among 55. AID 652023
TrxR1 insulin MOA: TrxR1 inhibitors: insulin reduction mechanism-of-action test. shares compounds with TrxR1 inh-1. TrxR1 Trx-coupled insulin reduction, NADPH absorbance 340 nm. Potency, µM. hit rate 20% among 55;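 active = compounds with a measured potency under 100 micromolar; inconclusive = filed, but no rule given; inactive = potency at or above that, or unmeasurable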
TrxR1 inh-3: rat thioredoxin reductase 1 inhibition, DTNB assay; hit rate 90% among 55; AID 652256; Potency, µM; purified TrxR1, DTNB reduction, A412; shares compounds with TrxR1 inh-1;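 active = a half-inhibiting concentration could be measured and was below 100 µM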
IDH1 autofl: counter-screen for mutant IDH1 inhibitors: fluorescence interference. inhibition of signal, % at 51.2 µM. shares compounds with mIDH1 inhibitor. Resorufin detection reagent fluorescence interference, cell-free. 750 tested, under 10 active;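 note: 0% = wells with normal resorufin and full inhibition = wells lacking resorufin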
WT IDH1 inh: wild-type IDH1 (human) inhibition counterscreen; hit rate 9% among 750; WT IDH1 enzyme, NADPH diaphorase/resazurin fluorescence; AID 623995; shares compounds with mIDH1 inhibitor; Potency, µM (titrated, usually from 115 µM), inactives show at the highest dose activity change, negative = inhibition, usual class: inhibitors;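 note: potency is the fitted concentration of half-maximal effect; 0% = full WT IDH1 enzyme control and full inhibition = no enzyme wells; nearly all actives have a fitted effect of over 55% in size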
mIDH1 confirm: mutant IDH1 (human) inhibition, confirmed. IDH1 R132H enzyme, NADPH diaphorase/resazurin fluorescence. shares compounds with mIDH1 inhibitor. hit rate 83% among 750. Potency, µM (series often up to 76.6 µM), for inactives: at the highest dose activity change, negative = inhibition, actives largely listed as inhibitors; note: potency is the fitted concentration of half-maximal effect; nearly all actives have a fitted effect of over 50% in size
Active calls of the source: *; u = inconclusive; x = no result given; [ ] = another dose, or the depositor's remark. An excerpt weighted towards active compounds, which were near 2.2% of everything screened. Unless noted, calls come from the whole dose curve; as a rule, active = well fitted curve in the direction sought with a large enough effect; inconclusive = small, poorly fitted or top-dose-only effect, or another doubt; inactive = no such curve, though single readings can be large; an effect the other way counts as inactive or inconclusive.

SMILES	BRCA1 expr up	TrxR1 substrate	TrxR1 inh-1	IL2 activator	mIDH1 inhibitor	Giardia kill	others
Cc1ccc(-n2nc3c(=O)n(CC(=O)NCC(C)c4ccccc4)nc(C)c3c2C)cc1 (stereo not given)	x	0%	9%	x	u	x	IDH1 autofl=2;WT IDH1 inh=-11%;mIDH1 confirm=-1%
CC1=C[C@@H]2c3cccc4[nH]cc(c34)C[C@H]2N(C)C1	0%	27%	2.5µM*	2	3%	2	GR inh=-4;TrxR1 inh-2=u;TrxR1 insulin MOA=49µM*;TrxR1 inh-3=2.2µM*
CCN(CC)C(=O)c1c(C)[nH]c(=S)c(C#N)c1-c1ccco1	0%	2%[57.1 µM]	u	-5	-5%	-9
CC[C@H](C)/C=C(C)/C=C/C1=CC2=C(Cl)C(=O)[C@](C)(OC(C)=O)C(=O)C2=CO1	-9%	-2%	50µM*	0	26%	-10
c1ccc2ccccc2c1	5%	15%	37%	0	-7%	3
C[C@H](N)Cc1cccc(C(F)(F)F)c1	x	9%[57.1 µM]	18%[57.1 µM]	x	x	x
O=C1NCCN(Cc2cccc(Oc3ccccc3)c2)C1CC(=O)N1CCCCC1 (stereo not given)	-13%	-6%	u	-1	1%	-15
Cc1cccc2c1=NC(=O)/C(=C/c1c(O)[nH]c(=O)[nH]c1=O)C=2	6%	9%[57.1 µM]	u	-1	6%	-1
O=C1NC(=O)N(Cc2ccco2)C(=O)/C1=C/c1ccc(-c2cccc([N+](=O)[O-])c2)o1	-19%	-4%	40µM*	-1	-10%	-8
CC(=O)OCC1=C(C(=O)O)N2C(=O)[C@@H](NC(=O)CCC[C@@H](N)C(=O)O)[C@H]2SC1	x	-3%[57.1 µM]	-13%[57.1 µM]	x	x	x
C=CCN(C1=NCCN1)c1c(Cl)cccc1Cl	x	1%[57.1 µM]	-4%[57.1 µM]	x	x	x
O=c1[nH]c(O)c(/C=C2\C=Nc3ccc(OCc4ccccc4)cc32)c(=O)[nH]1	-18%	-11%	-26%	193*	-11%	-4
COc1ccc(CC2NCC(O)C2OC(C)=O)cc1 (stereo not given)	u	10%[57.1 µM]	25µM*	-4	8%	u
CN1C(=O)/C(=C/c2cccn2-c2ccc3ccccc3c2)C(=O)NC1=S	-32%	-7%	u	-1	4%	-3
CCOC(=O)c1c(/N=C/c2c(O)n(-c3cccc(C)c3)c(=O)[nH]c2=O)sc2c1CCCC2	6%	-1%	1%	1	u	-2	IDH1 autofl=6;WT IDH1 inh=1%;mIDH1 confirm=11µM*
O=C(COC(=O)c1ccc(O)cc1)Nc1ccc(Cl)cc1C(=O)c1ccccc1	-36%	5%[57.1 µM]	21%[57.1 µM]	7	58µM*	7	IDH1 autofl=-1;WT IDH1 inh=7%;mIDH1 confirm=35µM*
CCn1c(O)c(/C=N/NC(=O)c2ccccc2)c(=O)[nH]c1=S	0%	-7%	-3%	0	-4%	2
Cn1c(C(=O)NCCOc2ccccc2Cl)cc(=O)n(C)c1=O	16%	-4%[57.1 µM]	41%[57.1 µM]	-2	14%	12
CCOc1ccc(-n2c(-c3cccs3)nc3ccccc3c2=O)cc1	-16%	-4%	22%	-4	-1%	u
O=C(O)CCn1cc(C=C2C(=O)NC(=S)NC2=O)c(-c2cc3ccccc3oc2=O)n1	6%	3%	7.1µM*	-1	-2%	-12
N#CC(C#N)=NNc1ccc(-n2ccc(C(F)(F)F)n2)cc1	-50%	-6%	20µM*	-2	33µM*	13	IDH1 autofl=3;WT IDH1 inh=79µM*;mIDH1 confirm=25µM*
CCOC(=O)c1c(-n2c(C)cc(C=C3C(=O)NC(=S)NC3=O)c2C)sc2c1CCCC2	-71%	-13%	22µM*	-3	14µM*	1	IDH1 autofl=0;WT IDH1 inh=40µM*;mIDH1 confirm=7.1µM*
COc1cc(/C=C/[N+](=O)[O-])ccc1O	-23%	-8%	3.2µM*	-4	-4%	3
